This is a sample that favours compounds with a hit; in the whole collection about 1.6% have one here.
RAD54 inh – inhibitors of human RAD54 branch migration, primary screen, biochemical, fluorescence, single point | DNA repair and recombination protein RAD54-like (Homo sapiens), Q92698 | RAD54 Holliday junction branch migration, FAM/BHQ fluorescence | inhibition, % at 10.4 µM | 360,000 tested, 0.14% active | AID 602329, 2012;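 active = mean normalized replicate activity at least 40 and at least half of replicates scoring 40 or more; inconclusive = only one of the two criteria met; inactive = mean below 40 and under half of replicates reaching 40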;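 also: 0% = median of neutral control wells and 100% = median of positive control wells; inhibitors cause a drop in the FAM fluorescence signal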
ABCB6 inh MLPCN – ABCB6 transporter inhibitors, primary screen, K562-ABCB6 cells, flow cytometry, MLPCN library; ATP-binding cassette sub-family B member 6 (Homo sapiens), Q9NP58; K562-ABCB6 porphyrin accumulation, 1 h; hits give low values; fluorescence ratio to DMSO, % at 10 µM; 360,000 tested, 0.19% active; AID 602162, 2011;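 active = fluorescence ratio to DMSO below 75%, the collection mean minus 3 SD; inconclusive = too few cells collected in the well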;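 also: signal is porphyrin accumulated inside mitochondria; 100% equals median channel fluorescence of DMSO control wells; lower ratio means ABCB6 inhibition with less porphyrin fluorescence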
Vif inh – HIV Vif self-association inhibitors, primary screen, imaging, HEK293T, single point | 340,000 tested, 0.35% active | AID 602346, 2012 | inhibition, % at 7.49 µM | HEK293T cells, Vif self-association by quenched fluorescence, 24 h; in the data active = inhibition above about 50%, passing the limit was not always enough; inconclusive = no clear call, values can overlap the other calls; inactive = below about 31%
Glyco luc inh – increase of ERlucT glycosylation luciferase signal, primary screen, N-linked glycosylation inhibitor project, D54 ERlucT cells, luminescence, set 2 | 360,000 tested, 0.23% active | reporter increase, % at 12.5 µM | D54 ERlucT glycosylation luciferase reporter, 24 h; percent of 100 nM tunicamycin response | AID 588692, 2011;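 active = mean luciferase reporter signal, scaled so untreated is 0 and the glycosylation-blocking control 100, at or above a set limit in every replicate; inconclusive = mean reaches the limit but not every replicate does; inactive = mean below the limit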;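 also: luciferase carries N-glycosylation sites so blocking glycosylation raises the light; 0% = median of neutral control wells and 100% = median of 100 nM tunicamycin wells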
Myeloid diff 2 – induction of myeloid progenitor differentiation, primary screen, cell-based, flow cytometry, MLPCN library | ER-HoxA9 myeloid progenitors, lysozyme-GFP differentiation | calls only at 10 µM | 360,000 tested, 1% active;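 active = normalized GFP-positive differentiation at or above the plate's own cutoff, the solvent-only control mean plus 3 SD; inconclusive = no clear call, values can overlap the other calls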;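 also: cells exposed to compound for four days before flow analysis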
* = called active by the depositor; i = inactive; u = inconclusive; x = no result given; + = active, no number; ! = not confirmed by another sample.

SMILES	RAD54 inh	ABCB6 inh MLPCN	Vif inh	Glyco luc inh	Myeloid diff 2
CO[C@@H]1CN(C)C(=O)c2cc(NS(=O)(=O)CC(F)(F)F)ccc2OC[C@H](C)N(C(=O)c2ccc3c(c2)OCO3)C[C@@H]1C	-4.8	x	x	x	x
O=C(CSc1nc2ncc(Cl)cc2[nH]1)c1c[nH]c2ccccc12	-6.3	112.0	10.7	1.5	+
C[C@H](CO)N1C[C@H](C)[C@@H](CN(C)C(=O)C2CCCCC2)Oc2ncc(C#CC3CCCC3)cc2C1=O	-3.8	x	x	x	x
Cc1ccccc1OCC(=O)Nc1c2c(nn1C(C)(C)C)CS(=O)(=O)C2	-7.0	103.0	19.8	-0.8	+
CS(=O)(=O)N1N=C(c2ccccc2)CC1c1ccc2c(c1)OCO2 (stereo unspecified)	x	590.0	2.8	0.5	+
CCn1c(SCC(=O)c2ccc(O)c(O)c2)nnc1-c1ccccc1OC	5.5	99.0	x	-2.9	i
Cc1ccc(OCCCCN(C)Cc2ccccc2)c(Br)c1	11.5	104.0	18.0	-2.2	+
CC1(C)S[C@@H]2[C@H](NC(=O)[C@H](N)c3ccccc3)C(=O)N2[C@H]1C(=O)O	13.7	106.0	-8.2	2.8	+!
NC(=O)Nc1ccc(Cl)cc1	7.5	96.0	u	-0.9	i
CC1(C)Cc2c(sc(NC(=O)c3ccc(C(=O)c4ccccc4)cc3)c2C(N)=O)C(C)(C)N1	22.0	99.0	6.4	-5.0	+
CCN(CC)CCNC(=O)c1cc2c(-c3cccc(OC)c3)nn(C)c2s1	x	103.0	-4.9	12.3	i
C[C@H]1CN([C@@H](C)CO)C(=O)CCCn2cc(nn2)CO[C@H]1CN(C)Cc1ccc(C(F)(F)F)cc1	10.5	x	x	x	x
CO[C@@H]1CN(C)C(=O)c2cc(NC(=O)C3CCOCC3)ccc2OC[C@@H](C)N(S(=O)(=O)c2ccc(Cl)cc2)C[C@H]1C	-5.4	x	x	x	x
Cc1ccc2nc(SCC(=O)Nc3ccc4sc(C)nc4c3)c(C#N)cc2c1	0.3	102.0	-1.6	33.3*	i
CN1[C@@H]2c3ccc(-c4ccc(F)cc4)c(=O)n3C[C@@H]2[C@@H](CO)[C@@H]1C(=O)Nc1ccccc1	6.0	x	x	x	x
C[C@H](NC(=O)C[C@H]1CC[C@@H](NC(=O)Nc2ccc3c(c2)OCO3)[C@@H](CO)O1)c1ccccc1	-2.5	x	x	x	x
Clc1ccc(C2Nc3cccc4cccc(c34)N2)cc1Cl	2.4	107.0	57.9*	3.1	i
COc1cccc(NC(=O)N2C[C@@H](O)COC[C@@H]3O[C@H](CC(=O)NC4Cc5ccccc5C4)CC[C@H]32)c1	7.8	x	x	x	x
Cn1c(=O)c(NC2CCCCC2)c2c3c(cccc31)C(=O)c1ccccc1-2	x	529.0	x	-8.5	+
O=C(NCc1ccccc1C(F)(F)F)c1cccc2c1C(=O)c1ccc(N3CCC(N4CCCCC4)CC3)cc1S2(=O)=O	-36.4	215.0	75.1*	-20.6	+
CC(C)Oc1cccc(C(=O)NC(=S)Nc2ccc3c4c(cccc24)CC3)c1	8.8	203.0	13.9	-1.8	+
Cc1onc(-c2ccccc2Cl)c1C(=O)N1C=CC(C(F)(F)F)=NCC1	x	98.0	-6.7	0.9	i
CCCCN(C(=O)c1ccc(-c2ccc([N+](=O)[O-])cc2)o1)c1c(N)n(CCCC)c(=O)[nH]c1=O	5.8	87.0	8.1	-0.3	x
O=[N+]([O-])c1cccc(N/N=C/c2cccc(O)c2O)c1	x	95.0	63.8*	-5.9	i
Cc1nn(C)cc1NC(=O)C[C@@H]1CC[C@H]2[C@@H](COc3ccc(NC(=O)C4CCC4)cc3C(=O)N2C)O1	9.2	x	x	x	x
O=C(CCn1ccc2cc(S(=O)(=O)N3CCCC3)ccc21)NCCc1ccccc1	0.1	167.0	9.9	1.8	+
C[C@@H](NC(=O)C[C@@H]1C[C@H]2c3cc(NC(=O)C4CCOCC4)ccc3O[C@H]2[C@H](CO)O1)c1ccccc1	-1.9	x	x	x	x
Cc1ccccc1-n1c(SCC(=O)c2c(N)n(C)c(=O)n(C)c2=O)nc2sc3c(c2c1=O)CCCC3	x	102.0	7.6	17.5	+
Cc1ccc(S(=O)(=O)N[C@@H](CC(C)C)C(=O)N2CCC(C(=O)N[C@@H](Cc3ccccc3)C(=O)O)CC2)cc1	-7.8	103.0	2.5	-1.7	i
